Sm TGR inh: S. mansoni TGR enzyme inhibition; Q962Y6; purified TGR, DTNB reduction, TNB absorbance 405 nm; Potency, µM (highest dose often 114 µM), for the others: at the top dose activity change, negative = inhibition, hits mostly inhibitors; actives 3% (n = 360,000); AID 485364; note: potency is the fitted concentration of half-maximal effect; % is set by controls: 0 for no effect and ±100 for the full control effect; nearly all actives have a fitted effect of over 60% in size
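Kinetic colorimetric format: TGR-catalysed, NADPH-driven DTNB reduction monitored via TNB absorbance. Enzyme dispensed at 20 nM; compound exposure 15 min at room temperature before reaction start.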
HCMV antiviral: inhibitors of human cytomegalovirus | HFF cells, HCMV-luciferase reporter, 72 h; active compounds read low | activity change, negative = inhibition, % at 57.5 µM | actives 4.5% (n = 410,000) | AID 1259415; in the data active = activity change below about -60%; inconclusive = no clear call, values can overlap the other calls; inactive = above about -39%; note: % is set by controls: 0 for no effect and ±100 for the full control effect
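HFF cells seeded 16 h at 37C, treated with compounds, infected with luciferase-reporter HCMV at MOI 1 PFU/cell; luciferase read at 72 h post infection, normalized to buffer-only and Salinomycin controls.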
Pf growth 96h: P. falciparum growth inhibition at 96 hour, primary screen for plastid delayed-death inhibitors; Potency, µM (series often up to 28.7 µM), for inactives: top-dose activity change, negative = inhibition, hits mostly inhibitors; P. falciparum luciferase reporter growth, 96 h; actives 6.9% (n = 320,000); AID 504834; note: potency is the fitted concentration of half-maximal effect; % is set by controls: 0 for no effect and ±100 for the full control effect
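Luminescence readout: decreased luciferase signal marks inhibited growth of reporter-expressing P. falciparum in infected red cells (2% hematocrit, 0.05% parasitemia final), exposed to compound two generations (96 h, 37 C, 5% CO2).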
SARS PLpro yeast: inhibitors of SARS-CoV papain-like protease in yeast. actives 0.19% (n = 330,000). Potency, µM (series often up to 32.9 µM), without a hit: at the highest dose activity, positive = growth rescue, hits mostly activators. S. cerevisiae expressing SARS-CoV PLpro, growth rescue; calls by dose curve; note: potency is the fitted concentration of half-maximal effect; 0% is about no effect; nearly all actives have a fitted effect of over 55% in size
Pf growth 48h: inhibits P. falciparum growth in the first generation, 48 h; P. falciparum luciferase growth in erythrocytes, 48 h; Potency, µM (doses to about 28.7 µM), for inactives: at the top dose activity change, negative = inhibition, actives largely listed as inhibitors; actives 5.9% (n = 310,000); note: potency is the fitted concentration of half-maximal effect; % is set by controls: 0 for no effect and ±100 for the full control effect
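A one-generation exposure of luciferase-tagged malaria parasites in RPMI 1640/Albumax erythrocyte culture, 37 C and 5% CO2. Inhibition is inferred from decreased luminescence after adding detection reagent.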
HCV inhibitor: inhibitors of hepatitis C virus infection; Huh7.5.1 HCVcc-Cre infection, luciferase reporter, 44 h; Potency, µM (series often up to 41.8 µM), for inactives: at the top dose activity change, negative = inhibition, hits mostly inhibitors; actives 3.4% (n = 340,000); AID 651820; note: potency is the fitted concentration of half-maximal effect; % is set by controls: 0 for no effect and ±100 for the full control effect
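HCVcc-Cre virus at an moi near 0.5 was added right after compound to cells cultured 4 h from seeding (1,000 cells/well). Luciferase activity was determined 44 h later, 15 min after substrate addition at RT.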
Active calls of the source: *; [ ] = remark or other dose. Only some compounds are listed: those with a hit (about 15% of all), similar ones and a draw of the others. Unless noted, calls come from the whole dose curve; as a rule, active = well fitted curve in the direction sought with a large enough effect; inconclusive = small, poorly fitted or top-dose-only effect, or another doubt; inactive = no such curve, though single readings can be large; an effect the other way counts as inactive or inconclusive.

Results for CC1=NN(c2ccccc2)C(=O)C1C(=S)SC1CC(=O)NC1=O (stereo not given) ?
HCMV antiviral: -88*

How did CCN(Cc1ccncc1)C(=O)c1cc(COc2ccc(F)cc2Cl)on1 do in these assays?
Sm TGR inh: -3%; HCMV antiviral: -27; Pf growth 96h: inconclusive; SARS PLpro yeast: -2%; Pf growth 48h: inconclusive; HCV inhibitor: -19%

What do the screens show for `O=c1/c(=C/c2ccc(O)cc2)sc2nc3cc(Br)cnc3n12`?
Sm TGR inh: -9%; Pf growth 96h: inconclusive; SARS PLpro yeast: -1%; Pf growth 48h: 28%

Results for CSc1ccc(NC(=O)NN(c2ccccc2)C2CCS(=O)(=O)C2)cc1 (stereo not given) ?
HCMV antiviral: -26

Results for CC(=O)c1ccc(-c2cccc(-c3nc4ccccn4c3NC3CCCCC3)c2)cc1 ?
Sm TGR inh: -1%; HCMV antiviral: -29; Pf growth 96h: inconclusive; SARS PLpro yeast: 6%; Pf growth 48h: 12µM*; HCV inhibitor: 10µM*

What do the screens show for `CCCNC(=O)c1ccccc1NC(=O)c1ccccc1N(C)S(=O)(=O)c1ccc(C)cc1`?
Sm TGR inh: -3%; HCMV antiviral: 7; Pf growth 96h: 11%; SARS PLpro yeast: 8%; Pf growth 48h: 8.3µM*; HCV inhibitor: inconclusive

What do the screens show for `Cc1ccc(OCC(=O)NCCNC(=O)c2cnccn2)cc1C`?
Sm TGR inh: -6%; HCMV antiviral: 15; Pf growth 96h: inconclusive; SARS PLpro yeast: 17%; Pf growth 48h: 2%; HCV inhibitor: 16%

Results for O=C(N1CCOCC1)N1CCN(C(c2ccccc2)c2ccccc2)CC1 ?
Sm TGR inh: -1%; HCMV antiviral: 9; Pf growth 96h: inconclusive; SARS PLpro yeast: 2%; Pf growth 48h: -20%; HCV inhibitor: -7%

Results for CC(=O)Nc1ccc(S(=O)(=O)N(C)c2ccccc2)cc1 ?
Sm TGR inh: -13%[11.4 µM]; HCMV antiviral: -15; Pf growth 96h: inconclusive; SARS PLpro yeast: 11%; HCV inhibitor: -12%

Results for Cc1nc([N+](=O)[O-])c(Br)n1CC(=O)c1ccc(Cl)cc1 ?
Sm TGR inh: 7.1µM*; HCMV antiviral: 70; Pf growth 96h: inconclusive; SARS PLpro yeast: -24%; HCV inhibitor: 10µM*

What do the screens show for `CCCCNCCCOc1cc(Cl)ccc1Cl`?
Sm TGR inh: -1%; HCMV antiviral: -1; Pf growth 96h: 6.6µM*; SARS PLpro yeast: -8%; HCV inhibitor: -23%

Results for COc1ccc(Cl)cc1C(=O)Nc1cccnc1Cl ?
Sm TGR inh: -12%; HCMV antiviral: 99; Pf growth 96h: inconclusive; SARS PLpro yeast: 6%; Pf growth 48h: 37%; HCV inhibitor: -5%

Results for CC1Cc2nc(SCC(=O)Nc3nccs3)n(Cc3ccccc3)c(=O)c2S1 (stereo not given) ?
Sm TGR inh: 2%; HCMV antiviral: 69; Pf growth 96h: 1.5µM*; SARS PLpro yeast: 16%; Pf growth 48h: 3.3µM*; HCV inhibitor: 10%

What do the screens show for `C=CCn1c(Sc2ccccc2)nc2c1c(=O)[nH]c(=O)n2C`?
Sm TGR inh: -2%; HCMV antiviral: -8; Pf growth 96h: 8%; SARS PLpro yeast: 7%; Pf growth 48h: 12µM*; HCV inhibitor: 5%

What do the screens show for `Cc1ccccc1Nc1nnc(-c2ccc(C)c(S(=O)(=O)N3CCCCC3)c2)c2ccccc12`?
Sm TGR inh: 1%; HCMV antiviral: -63*

Results for COc1ccc(S(=O)(=O)NCC(c2ccco2)S(=O)(=O)c2ccc(C)cc2)cc1C (stereo not given) ?
Sm TGR inh: 0.79µM*; HCMV antiviral: -14

How did CC(CCc1ccc(O)cc1)NC1C2CC3CC(C2)CC1C3 (stereo not given) do in these assays?
Sm TGR inh: 2%; HCMV antiviral: 6; Pf growth 96h: -86%; SARS PLpro yeast: inconclusive; Pf growth 48h: 13µM*; HCV inhibitor: -1%

How did CC(C)COC(=O)c1cccc2c1-c1ccccc1/C2=N\O do in these assays?
Sm TGR inh: -19%; HCMV antiviral: -31; Pf growth 96h: inconclusive; SARS PLpro yeast: -63%; Pf growth 48h: -1%; HCV inhibitor: 7%

Results for COc1ccccc1-c1noc(CCC(=O)Nc2cccnc2)n1 ?
HCMV antiviral: -3

What do the screens show for `CC(N=Cc1cccc(O)c1O)c1ccccc1` (stereo not given)?
Sm TGR inh: 5.6µM*; SARS PLpro yeast: -10%; Pf growth 48h: inconclusive; HCV inhibitor: 8%

Results for Cc1ccc(C(=O)C2=C(O)C(=O)N(Cc3ccco3)C2c2ccc(N(C)C)cc2)o1 (stereo not given) ?
Sm TGR inh: -23%; HCMV antiviral: 0; Pf growth 96h: 12µM*; SARS PLpro yeast: 5%; Pf growth 48h: inconclusive; HCV inhibitor: 5%

Results for COc1ccc2[nH]c3c(c2c1)CCN1C(=O)C(CC(=O)NCC24CC5CC(CC(C5)C2)C4)C[C@H](C(=O)N2CCCCC2)[C@@]31C (stereo not given in full) ?
HCMV antiviral: -32; SARS PLpro yeast: 3%; HCV inhibitor: 25µM*

What do the screens show for `COc1ccc(NC(=O)Cn2nnc(C(=O)NCc3ccc(C)cc3)c2N)cc1OC`?
Sm TGR inh: 5%; HCMV antiviral: -36; Pf growth 96h: 49%; SARS PLpro yeast: inconclusive; Pf growth 48h: 1%; HCV inhibitor: 7%

How did COc1cc(C2C(C(C)=O)=C(C)Nc3ncnn32)ccc1O (stereo not given) do in these assays?
Sm TGR inh: -12%; HCMV antiviral: 57; Pf growth 96h: 61%; SARS PLpro yeast: 2%; Pf growth 48h: -16%; HCV inhibitor: 7%

What do the screens show for `C=CC[C@H](CC(=O)N(CCO)Cc1ccccc1)C(=O)N[C@H](COC(=O)[C@@H](CC=C)Cc1ccc(F)cc1)Cc1ccccc1`?
HCMV antiviral: 94; SARS PLpro yeast: 0%; HCV inhibitor: 10µM*
